About 83,000 compounds went through this panel and 20% of them were active in at least one assay; those are over-represented in the sample as a whole.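 The endpoint reported here, percent growth, reads 100 for growth as untreated, 0 for no net growth and -100 for all cells dead.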 Calls of active or inactive are those of the source. Rule for the calls: active = growth percent below 10; inactive = the rest.
What was measured:
Test in all cases: NCI-60 one-dose screen, 48 h (100 = growth as untreated, 0 = no growth, -100 = all killed)
Settings in all cases: 10 µM unless noted
NCI-H23 lung = tested on: NCI-H23 lung
NCI-H226 lung = tested on: NCI-H226 lung
NCI-H322M lung = tested on: NCI-H322M lung
HOP-62 NSCLC = tested on: HOP-62 NSCLC
NCI-H460 lung = tested on: NCI-H460 lung
HOP-92 NSCLC = tested on: HOP-92 NSCLC
NCI-H522 lung = tested on: NCI-H522 lung
A549/ATCC NSCLC = tested on: A549/ATCC NSCLC
786-0 renal = tested on: 786-0 renal
COLO 205 colon = tested on: COLO 205 colon

Measured: growth

COc1ccc(/C(C)=N/NC(=O)CSc2nc3ccccc3c(=O)n2Cc2ccc(S(N)(=O)=O)cc2)c(OC)c1
inactive: NCI-H23 lung 101% | NCI-H226 lung 93.9% | NCI-H322M lung 94.8% | HOP-62 NSCLC 100% | NCI-H460 lung 102% | HOP-92 NSCLC 112% | NCI-H522 lung 96% | A549/ATCC NSCLC 102% | 786-0 renal 105% | COLO 205 colon 118%

Cc1cc(NC(=O)c2cnc(N3CCN(CCOCCOCCOCCOCCC(=O)N[C@H](C(=O)N4C[C@H](O)C[C@H]4C(=O)N[C@@H](C)c4ccc(-c5scnc5C)cc4)C(C)(C)C)CC3)cn2)c2ncccc2c1
inactive: NCI-H322M lung 35.6% | A549/ATCC NSCLC 66.7% | 786-0 renal 29.9% | COLO 205 colon 47.1%
active: NCI-H23 lung 4.34% | NCI-H226 lung 1.46% | HOP-62 NSCLC 4.92% | NCI-H460 lung 7.54% | HOP-92 NSCLC 4.9% | NCI-H522 lung -15.6%

O=C(N/N=C/c1ccc(O)c(O)c1)c1sc2ccccc2c1Cl
inactive: NCI-H23 lung 97% | NCI-H226 lung 68.8% | NCI-H322M lung 98.5% | HOP-62 NSCLC 81.7% | NCI-H460 lung 46% | HOP-92 NSCLC 49.7% | NCI-H522 lung 95% | A549/ATCC NSCLC 96.3% | 786-0 renal 65.2% | COLO 205 colon 53.5%

COc1cc2nnn3c4ncccc4c(N=O)c3c2cc1OC
active: HOP-92 NSCLC -12% | NCI-H522 lung -34.3%
inactive: NCI-H23 lung 112% | NCI-H226 lung 97% | NCI-H322M lung 78.6% | HOP-62 NSCLC 106% | NCI-H460 lung 84.9% | A549/ATCC NSCLC 95.2% | 786-0 renal 48.2% | COLO 205 colon 102%

CCN1C(=O)N(CC)C2C1NN=c1s/c(=C3\C(=O)Nc4ccccc43)c(=O)n12 (stereo not given)
inactive: NCI-H23 lung 37.3% | NCI-H226 lung 93.2% | NCI-H322M lung 43.5% | A549/ATCC NSCLC 28.8% | 786-0 renal 27.7%
active: HOP-62 NSCLC 5.9% | NCI-H460 lung 9.09% | HOP-92 NSCLC -4.18% | NCI-H522 lung 2.21% | COLO 205 colon -25.1%

COc1cc2ncnc(Nc3ccc(C(=O)/C=C/c4ccc(C(F)(F)F)cc4F)cc3)c2cc1OC
inactive: NCI-H23 lung 99.5% | NCI-H226 lung 92.7% | NCI-H322M lung 99.7% | HOP-62 NSCLC 144% | NCI-H460 lung 108% | HOP-92 NSCLC 113% | NCI-H522 lung 98.3% | A549/ATCC NSCLC 95.2% | 786-0 renal 85.6% | COLO 205 colon 160%

COc1ccc(CNC(=O)COc2ccc(/C=N/Nc3nc4ccccc4s3)cc2)cc1
active: NCI-H460 lung -12.6% | HOP-92 NSCLC -24.8% | 786-0 renal -6.47%
inactive: NCI-H23 lung 33.9% | NCI-H226 lung 18% | NCI-H322M lung 30.2% | HOP-62 NSCLC 39.3% | NCI-H522 lung 31.1% | A549/ATCC NSCLC 26.5% | COLO 205 colon 64%

O=C(N/N=C/c1ccc(F)cc1)c1ccccc1Nc1cccc(C(F)(F)F)c1
inactive: NCI-H23 lung 104% | NCI-H226 lung 95.8% | NCI-H322M lung 111% | HOP-62 NSCLC 109% | NCI-H460 lung 101% | HOP-92 NSCLC 76.4% | NCI-H522 lung 92.8% | A549/ATCC NSCLC 53.3% | 786-0 renal 95.5% | COLO 205 colon 120%

COc1cc(C2CC(c3cccc(Nc4ccncc4)c3)=NN2c2ccc(Cl)cc2)cc(OC)c1OC (stereo not given)
active: HOP-62 NSCLC -44.4% | NCI-H460 lung -73.8% | NCI-H522 lung -46.1% | COLO 205 colon -63.1%
inactive: NCI-H23 lung 79.9% | NCI-H226 lung 84.3% | NCI-H322M lung 65.1% | HOP-92 NSCLC 25.1% | A549/ATCC NSCLC 26.1% | 786-0 renal 104%

COc1cc(C2NC(c3cc(OC)c(OC)c(OC)c3)C(C#N)(C#N)C2(C#N)C#N)cc(OC)c1OC (stereo not given)
inactive: NCI-H23 lung 101% | NCI-H226 lung 91.5% | NCI-H322M lung 100% | HOP-62 NSCLC 94.8% | NCI-H460 lung 104% | HOP-92 NSCLC 96.5% | NCI-H522 lung 95.6% | A549/ATCC NSCLC 103% | 786-0 renal 97% | COLO 205 colon 101%

C=C(C)[C@@H]1CC[C@]2(C(=O)NCCCN(CCC#N)CCC#N)CC[C@]3(C)[C@H](CC[C@@H]4[C@@]5(C)CCC(=O)C(C)(C)[C@@H]5CC[C@]43C)[C@@H]12
inactive: NCI-H23 lung 109% | NCI-H226 lung 102% | NCI-H322M lung 104% | HOP-62 NSCLC 105% | NCI-H460 lung 104% | HOP-92 NSCLC 82.4% | NCI-H522 lung 93.5% | A549/ATCC NSCLC 91.2% | 786-0 renal 94.2% | COLO 205 colon 111%

COc1cc(NCCCN(CC(C)C)CC(C)C)c2ncccc2c1
inactive: NCI-H23 lung 72.9% | NCI-H226 lung 97.8% | NCI-H322M lung 108% | HOP-62 NSCLC 87.6% | NCI-H460 lung 95.2% | HOP-92 NSCLC 84.2% | NCI-H522 lung 73.2% | A549/ATCC NSCLC 80.7% | 786-0 renal 90.7% | COLO 205 colon 90.2%

O=C(O)CCCCCCCCCCCCCCC(=O)O
inactive: NCI-H23 lung 103% | NCI-H226 lung 85.3% | NCI-H322M lung 100% | HOP-62 NSCLC 99.1% | NCI-H460 lung 110% | HOP-92 NSCLC 85.1% | NCI-H522 lung 89.6% | A549/ATCC NSCLC 90.5% | 786-0 renal 102% | COLO 205 colon 108%

CCCCCCNC(=O)Oc1ccc(/C(=C(/CC)Cc2ccccc2)c2ccc(OCCN(CC)CC)cc2)cc1
active: NCI-H460 lung -41.3% | COLO 205 colon -48.6%
inactive: NCI-H23 lung 88% | NCI-H226 lung 89.3% | NCI-H322M lung 87.5% | HOP-62 NSCLC 88.8% | HOP-92 NSCLC 42.3% | NCI-H522 lung 74.5% | A549/ATCC NSCLC 56.2% | 786-0 renal 63.7%

Cc1c([N+](=O)[O-])cc(C(C)(C)C)cc1[N+](=O)[O-]
inactive: NCI-H23 lung 97.4% | NCI-H226 lung 91.3% | NCI-H322M lung 117% | HOP-62 NSCLC 76.2% | NCI-H460 lung 102% | HOP-92 NSCLC 96.4% | NCI-H522 lung 60.2% | A549/ATCC NSCLC 81.8% | 786-0 renal 104% | COLO 205 colon 114%

N#Cc1ccc(-c2ccc3c(c2)NC(=O)/C3=C\c2ccc[nH]2)cc1
inactive: NCI-H23 lung 36.4% | NCI-H226 lung 58.1% | NCI-H322M lung 70% | HOP-62 NSCLC 84.4% | NCI-H460 lung 76.2% | HOP-92 NSCLC 36.4% | NCI-H522 lung 81.8% | A549/ATCC NSCLC 104% | 786-0 renal 105% | COLO 205 colon 93.9%

C=C1C(=O)O[C@H]2[C@H]1CC/C(CNC(=O)/C=C/c1ccc(Br)cc1)=C\CC[C@@]1(C)O[C@@H]21
inactive: NCI-H226 lung 12.3% | NCI-H322M lung 39.6% | HOP-62 NSCLC 41.2% | A549/ATCC NSCLC 14.2%
active: NCI-H23 lung -9.66% | NCI-H460 lung 4.75% | HOP-92 NSCLC -26.2% | NCI-H522 lung -71.2% | 786-0 renal -63.4% | COLO 205 colon -64.9%

Fc1ccccc1CSc1ncnc2nc[nH]c12
inactive: NCI-H23 lung 110% | NCI-H226 lung 109% | NCI-H322M lung 131% | HOP-62 NSCLC 93.4% | NCI-H460 lung 97.8% | HOP-92 NSCLC 122% | NCI-H522 lung 54% | A549/ATCC NSCLC 104% | 786-0 renal 106% | COLO 205 colon 103%

NC(=O)c1ccc[n+](CC(=O)N2CCN(c3cc4c(cc3F)c(=O)c(C(=O)O)cn4C3CC3)CC2)c1
active: NCI-H522 lung -73.1%
inactive: NCI-H23 lung 92.4% | NCI-H226 lung 97.3% | NCI-H322M lung 104% | HOP-62 NSCLC 111% | NCI-H460 lung 101% | HOP-92 NSCLC 133% | A549/ATCC NSCLC 104% | 786-0 renal 74.6% | COLO 205 colon 63.1%

CN1CCN(c2ccc(NC3=C(Cl)C(=O)c4ncccc4C3=O)cc2C#N)CC1
active: HOP-92 NSCLC -61.4% | NCI-H522 lung -56.9%
inactive: NCI-H23 lung 51% | NCI-H226 lung 94% | NCI-H322M lung 103% | HOP-62 NSCLC 103% | NCI-H460 lung 94.8% | A549/ATCC NSCLC 110% | 786-0 renal 85.5% | COLO 205 colon 57.6%

C#CCn1cc(C=C2C(=O)NC(=S)NC2=O)c2cc(Cl)ccc21
active: NCI-H23 lung -4.83% | HOP-62 NSCLC -5.32% | 786-0 renal -54.2%
inactive: NCI-H226 lung 61.6% | NCI-H322M lung 80.3% | NCI-H460 lung 14.6% | HOP-92 NSCLC 48.4% | NCI-H522 lung 51.1% | A549/ATCC NSCLC 98.3% | COLO 205 colon 33.2%

COc1ccc(-c2c(-c3ccccc3)noc2N)cc1OC
inactive: NCI-H23 lung 105% | NCI-H226 lung 113% | NCI-H322M lung 96.1% | HOP-62 NSCLC 124% | NCI-H460 lung 116% | HOP-92 NSCLC 90.8% | NCI-H522 lung 86.1% | A549/ATCC NSCLC 93.8% | 786-0 renal 96.4% | COLO 205 colon 118%

CCOC(=O)c1ccc(Nc2ccnc(SCC(=O)c3ccc(C#N)cc3)n2)cc1
inactive: NCI-H23 lung 79.9% | NCI-H226 lung 61.4% | NCI-H322M lung 90.5% | HOP-62 NSCLC 63.4% | NCI-H460 lung 90.5% | HOP-92 NSCLC 105% | NCI-H522 lung 27% | A549/ATCC NSCLC 60.6% | 786-0 renal 78.4% | COLO 205 colon 70.8%

CN(C)C(=O)OCc1nc2c(N3CCOCC3)nc(-c3ccccc3)nc2n1C
active: NCI-H23 lung -67.3% | NCI-H226 lung -66.1% | HOP-62 NSCLC -46.9% | NCI-H460 lung -71.8% | HOP-92 NSCLC -68.4% | NCI-H522 lung -46.8% | A549/ATCC NSCLC -29.6% | 786-0 renal -71.3% | COLO 205 colon -70.5%
inactive: NCI-H322M lung 53.4%

O=C1/C(=C\c2cn(Cc3ccccc3)c3ccc(Br)cc23)c2ccccc2N1c1c(Cl)cccc1Cl
inactive: NCI-H23 lung 96.9% | NCI-H226 lung 91.6% | NCI-H322M lung 96.8% | HOP-62 NSCLC 98.5% | NCI-H460 lung 107% | HOP-92 NSCLC 57.1% | NCI-H522 lung 80.7% | A549/ATCC NSCLC 90.5% | 786-0 renal 99.2% | COLO 205 colon 108%

C=C(C)[C@@H]1CC[C@]2(C(=O)O)CC[C@]3(C)[C@H](CC[C@@H]4[C@@]5(C)C[C@@H](CC#Cc6ccc(Br)cc6)C(=O)C(C)(C)[C@@H]5CC[C@]43C)[C@@H]12
inactive: NCI-H23 lung 31.2% | NCI-H226 lung 17.3% | NCI-H322M lung 65.7% | HOP-62 NSCLC 52.3% | NCI-H460 lung 42.3% | HOP-92 NSCLC 65.8% | NCI-H522 lung 17.3% | A549/ATCC NSCLC 33.1% | 786-0 renal 63.1% | COLO 205 colon 69.1%
